Results: PubChem BioAssay (Tox21)
Results filed as inconclusive are left out. A number with no mark means an inactive call. Active and inactive are the calls of the source. Calls come from the whole dose curve.

molecular target: Vitamin D3 receptor (Homo sapiens) (UniProt P11473); experiment: qHTS assay to identify small molecule agonists of the vitamin D receptor (VDR) signaling pathway (AID 743222); details: HEK293T VDR-UAS-bla, beta-lactamase FRET ratio, 16 h; series mostly up to 63.5 µM; activation: at the top concentration
Description: National Center for Advancing Translational Sciences [NCATS]
NIH Chemical Genomics Center [NCGC]
U.S. Environmental Protection Agency [EPA]
National Institutes of Environmental Health Sciences [NIEHS]
National Toxicology Program [NTP]
U.S. Food and Drug Administration [FDA]
The vitamin D receptor (VDR), a member of nuclear hormone receptor superfamily, plays a critical role in calcium homeostasis and bone metabolism. It is also involved in cell differentiation and growth, and thrombogenicity.
Tox21 Assay Protocol Summary:
VDR-bla cells were dispensed at 2,000 cells/6 uL/well into black wall/clear-bottom 1536-well plates using a Multidrop Combi (Thermo Fisher Scientific, Waltham, MA) dispenser. After the assay plates were incubated at a 37C and 5% CO2 for 4 h, 23 nL of compounds dissolved in DMSO, positive controls or DMSO only was transferred to the assay plate by a Pintool station (Kalypsys, San Diego, CA). The plates were incubated at 37C and 5% CO2 for 16 h. After 1 uL of LiveBLAzerTM B/G FRET substrate was added using a Bioraptr Flying Reagent Dispenser (FRD) workstation (Beckman Coulter, Indianapolis, IN, USA), the plates were incubated at room temperature for 2 h, and fluorescence intensity was measured by an Envision plate reader (PerkinElmer, Shelton, CT).
% is set by controls: 0 for no effect and ±100 for the full control effect.

Chain of Vitamin D3 receptor (Homo sapiens) (P11473 whole entry, looked up): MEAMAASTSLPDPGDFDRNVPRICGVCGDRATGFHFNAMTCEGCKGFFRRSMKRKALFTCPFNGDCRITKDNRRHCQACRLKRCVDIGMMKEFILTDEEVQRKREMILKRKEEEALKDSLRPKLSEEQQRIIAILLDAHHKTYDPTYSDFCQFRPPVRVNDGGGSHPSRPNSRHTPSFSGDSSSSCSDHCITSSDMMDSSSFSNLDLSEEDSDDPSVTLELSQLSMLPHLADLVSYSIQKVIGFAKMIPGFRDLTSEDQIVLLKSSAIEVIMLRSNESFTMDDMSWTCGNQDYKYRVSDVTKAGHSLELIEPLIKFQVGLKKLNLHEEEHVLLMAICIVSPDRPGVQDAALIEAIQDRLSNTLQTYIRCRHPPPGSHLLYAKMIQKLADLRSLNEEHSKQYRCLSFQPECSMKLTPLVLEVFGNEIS

SMILES | activation | Potency
CC1=Nc2ccccc2C1(C)C | 3.45% | 
CCC(CC)C(C)CCOC(C)=O (stereo not given) | -10.5% | 
CN(C)Cc1ccccc1O | -1.03% | 
CC1(C)CCC[C@]2(C)[C@H]3CCO[C@]3(C)CC[C@@H]12 | 8.43% | 
CCCCOC(=O)CO | -0.95% | 
OC/C=C/CO | -0.599% | 
O=C1C(c2[nH]c3ccc(S(=O)(=O)O)cc3c2O)=Nc2ccc(S(=O)(=O)O)cc21 | 12.4% | 
O=C(Oc1ccccc1)Oc1ccccc1 | 0.0131% | 
C/C=C/C=C/COC(=O)C(C)C | -13.4% | 
COc1c(C)c2c(c(O)c1C/C=C(\C)CCC(=O)OCCN1CCOCC1)C(=O)OC2 | 1.2% | 
Oc1cc(Cl)cc(Cl)c1Cl | -11.1% [at 81.1 µM] | 
c1ccsc1 | 8.61% | 
C[Si](Cl)(c1ccccc1)c1ccccc1 | -14.5% | 
CCCCOC(=O)CC | -7.66% | 
CCc1cccc(CC)c1NC(=O)CN(CC(=O)O)CC(=O)O | 9.5% | 
CC(C)Cn1cnc2c(N)nc3ccccc3c21 | -11.4% [at 29.5 µM] | 
ClCCl | 1.79% | 
CCCC(=O)OCCc1ccccc1 | -0.167% | 
CC(CO)Oc1ccccc1 (stereo not given) | 1.44% [at 81.1 µM] | 
CC(C)CCOC(=O)/C=C/c1ccccc1 | 2.38% [at 81.1 µM] | 

SMILES | activation | Potency
O[C@@H]([C@H](O)[C@H](O)CBr)[C@H](O)CBr | -0.929% | 
CCCC(=O)OCOC(=O)C1=C(C)NC(C)=C(C(=O)OC)C1c1cccc(Cl)c1Cl (stereo not given) | 2.11% | 
CN(C)CCN1CCN(c2cccc(Cl)c2)C1=O | 1.01% | 
CCCc1ccc(OCC(=O)N2CCN(C(=O)COc3ccc(CCC)cc3OC)CC2)c(OC)c1 | -14.2% | 
CCN1C(=O)c2ccccc2C1Nc1ccc(OCCN2CCCCC2)cc1 (stereo not given) | -1.96% | 
C[C@H]1NCc2cc(-c3ccc4c(=O)c(C(=O)O)cn(C5CC5)c4c3OC(F)F)ccc21 | 4.85% [at 29.5 µM] | 
CC[N+](CC)(CC)CCOC(=O)C(C1CCCC1)C1CCCC1 | -6.67% | 
Clc1sc(Cl)c(Cl)c1Cl | -4.25% | 
C=CC(C)(CCC=C(C)C)OC=O (stereo not given) | 7.87% | 
CN1CCN2c3ccccc3Cc3ccccc3C2C1 (stereo not given) | -1.67% | 
c1ccc(SSc2ccccc2)cc1 | -12.2% [at 81.1 µM] | 
CCO[Si](OCC)(OCC)OCC | -1.62% [at 81.1 µM] | 
O=C1c2ccccc2C(=O)N1SC1CCCCC1 |  | inactive
COC(=O)Nc1nc2ccc(C(=O)c3ccccc3)cc2[nH]1 | -9.98% | 
Cc1c(F)c(N2CCNC(C)C2)cc2c1c(=O)c(C(=O)O)cn2C1CC1 (stereo not given) | -3.14% | 
CC(C)(c1cc(Br)c(OCC(Br)CBr)c(Br)c1)c1cc(Br)c(OCC(Br)CBr)c(Br)c1 (stereo not given) | 6.64% | 
CCOc1ccc2ccccc2c1C(=O)N[C@@H]1C(=O)N2[C@@H]1SC(C)(C)[C@@H]2C(=O)O | 0.313% | 
C#CC1(O)CC[C@H]2[C@@H]3CCC4=CCCC[C@@H]4[C@H]3CC[C@@]21C (stereo not given in full) |  | inactive
CC(C)NC[C@@H](O)COc1ccc(CC(N)=O)cc1 | -0.431% | 
NC(=S)NC(N)=S | -16.6% | 
